Data published in PubChem BioAssay (NCI).
The panel holds about 83,000 compounds, 20% with a hit somewhere; the sample as a whole holds those more often.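 A percent growth of 40 corresponds to 60% growth inhibition; 0 means no net growth; -100 means all cells died. Active threshold: below 10.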 A number with no mark means an inactive call. Active and inactive are the calls of the source.

Columns and labels:
Assay in all cases: NCI-60 one-dose screen, 48 h (100 = growth as untreated, 0 = no growth, -100 = all killed)
Details in all cases: 10 µM unless noted
NCI-H322M lung = test system: NCI-H322M lung
HOP-62 NSCLC = test system: HOP-62 NSCLC
NCI-H460 lung = test system: NCI-H460 lung
HOP-92 NSCLC = test system: HOP-92 NSCLC
NCI-H522 lung = test system: NCI-H522 lung
A549/ATCC NSCLC = test system: A549/ATCC NSCLC
786-0 renal = test system: 786-0 renal
COLO 205 colon = test system: COLO 205 colon
DU-145 prostate = test system: DU-145 prostate
K-562 leukemia = test system: K-562 leukemia
MALME-3M melanoma = test system: MALME-3M melanoma
MDA-MB-231 breast = test system: MDA-MB-231 breast
RXF 393 renal = test system: RXF 393 renal
SF-268 CNS = test system: SF-268 CNS
SF-295 CNS = test system: SF-295 CNS
SF-539 CNS = test system: SF-539 CNS
UACC-257 melanoma = test system: UACC-257 melanoma
M14 melanoma = test system: M14 melanoma
HCT-15 colon = test system: HCT-15 colon

| SMILES | growth (NCI-H322M lung) | growth (HOP-62 NSCLC) | growth (NCI-H460 lung) | growth (HOP-92 NSCLC) | growth (NCI-H522 lung) | growth (A549/ATCC NSCLC) | growth (786-0 renal) | growth (COLO 205 colon) | growth (DU-145 prostate) | growth (K-562 leukemia) | growth (MALME-3M melanoma) | growth (MDA-MB-231 breast) | growth (RXF 393 renal) | growth (SF-268 CNS) | growth (SF-295 CNS) | growth (SF-539 CNS) | growth (UACC-257 melanoma) | growth (M14 melanoma) | growth (HCT-15 colon) |
| --- | --- | --- | --- | --- | --- | --- | --- | --- | --- | --- | --- | --- | --- | --- | --- | --- | --- | --- | --- |
| c1ccc2c(NCCCn3ccnc3)c3oc4ccccc4c3nc2c1 | -13.4% (active) | 19.5% | -19.3% (active) | -23.7% (active) | -23.1% (active) | 10.5% | 2.46% (active) | -30.9% (active) | -17.2% (active) | 5.89% (active) | 1.01% (active) | -10% (active) | -33.3% (active) | 10.7% | 5.7% (active) | 4.46% (active) | 16.4% | 2.76% (active) | -6.93% (active) |
| Cc1cc(=O)oc2cc(OCCCOc3ccc(/C=C/C(=O)Nc4ccc(Cl)cc4)cc3)ccc12 | 83% | 90.2% | -6.83% (active) | 25.2% | 82.6% | 28.6% | 46.4% |  | 73.6% | 69.1% | 56.6% | 69.7% | 44.9% | 66.9% | 77.7% | 75.6% | 81.5% | 74.2% | 60.4% |
| CCN1CCN(/C(=N\c2sc(-c3ccccc3)nc2-c2ccccc2)c2ccccc2)CC1 | 91.8% | 95.4% | 72.1% |  | 71.6% | 80.2% | 51.2% | 84.5% | 93.7% | 32.8% | 108% | 79.9% | 72.1% | 89.2% | 111% | 87.8% | 80.4% | 81.1% | 38.1% |
| COc1cc2nc(-c3ccc(C(F)(F)F)cc3)cc(OCCCNCC3CCCO3)c2cc1OC (stereo not drawn) | 57.2% | 53.8% | 21.8% | 26.3% | 41.8% | 37.3% | -55.2% (active) | 23.3% | 36.7% | 10.2% | -15.6% (active) | 18.2% | 3.22% (active) | 59.5% | -33.6% (active) | 45.5% | -38.7% (active) | -66.5% (active) | 13.7% |
| COc1ccc(Cc2nn(CC(=O)N/N=C/c3ccc(Cl)cc3)c(=O)c3c(C)noc23)cc1 | 94.8% | 70.4% | 64.9% |  | 74.4% | 46% | 52.6% | 102% | 93% | 96.3% | 95% | 76.2% | 77.7% | 83.9% | 69.3% | 58.7% | 90.9% | 89.9% | 88.3% |
| CN(C)CCCNc1c2ccccc2nc2c1oc1ccc(Cl)cc12 | 24.4% | 55.7% | 12.6% | 34.8% | 38% | 27.5% | 18.6% | 14.5% | 20.8% | -1.57% (active) | 30.7% | -31.7% (active) | -65.8% (active) | 40.9% | 24.6% | 18.3% | 49.9% | 27% | -31.1% (active) |
| O=C(N/N=C/c1cccs1)c1[nH]c2ccc(Br)cc2c1-c1ccccc1 | 44.7% | 44.2% | 6.54% (active) | 39.9% | -43.9% (active) | 23.1% | 12% |  | 20.7% | 4.72% (active) | 58.2% | 5.46% (active) | 62.8% | 35.3% | 15.9% | 2.22% (active) | 61.2% | 1.81% (active) | 9.74% (active) |
| Nc1nc(N)c2c(n1)NC(c1ccc(C(F)(F)F)cc1)CC(c1ccc(Nc3nc(NCCO)nc(Nc4ccc(Cl)cc4)n3)cc1)=N2 (stereo not drawn) | -61% (active) | 71.7% | -69% (active) |  | -80.1% (active) | -66.2% (active) | -90.2% (active) | 5.02% (active) | -93.1% (active) | 1.08% (active) | -79% (active) | -59.4% (active) | -78.8% (active) | -29.4% (active) | -79.5% (active) | -86.2% (active) | 74.1% | -86.9% (active) | -54.4% (active) |
| CCOc1ccc2nc(NC(=O)c3ccc(C(F)(F)F)cc3)sc2c1 | 107% | 118% | 101% | 139% | 94.4% | 101% | 99.6% | 117% | 105% | 108% | 112% | 106% | 114% | 106% | 111% | 105% | 107% | 107% | 100% |
| Cn1ccnc1C(=O)/C=C/c1ccc(NC(=O)Nc2ccccc2)cc1 | 28.8% | 16.1% | -56.7% (active) | 57.4% | 11.9% | 6.79% (active) | 5.89% (active) | 11.1% | 4.23% (active) | 7.81% (active) | 69.6% | -2.86% (active) | -5.31% (active) | 3.22% (active) | 3.79% (active) | -29.5% (active) | 80% | 24.8% | 12.4% |
| CCOC(=O)c1sc(NCC(=O)Nc2cccc([N+](=O)[O-])c2)c(C(=O)OCC)c1C | -8.8% (active) |  | 2.96% (active) | -19.5% (active) | -41.5% (active) | -38.1% (active) | -12.4% (active) | -33.4% (active) | -6.75% (active) | 5.97% (active) | -63.7% (active) | -24.5% (active) | -74% (active) | -25% (active) | -77.5% (active) | -35.1% (active) | -6.79% (active) | -73% (active) | 2.01% (active) |
| O=C(N/N=C/c1ccco1)c1[nH]c2ccc(Br)cc2c1-c1ccccc1 | 42.1% | 35.4% | 2.19% (active) |  | -39.7% (active) | 35.4% | 16.4% | -35.2% (active) | 13.4% | 8.75% (active) | 54.9% | 6.62% (active) | 62.2% | 29.9% | 21.8% | -15.1% (active) | 72.5% | 11.6% | 10.4% |
| Cc1[nH]nc2ncc(C#Cc3cncc(C(=O)Nc4ccc(CN5CCN(C)CC5)c(C(F)(F)F)c4)c3)cc12 | 44.3% | 28.9% | 10.7% | -23% (active) | 47.8% | 23.9% | 43.1% | -25.6% (active) | 36.4% | 7.53% (active) | -28.5% (active) | -39.2% (active) | -12.8% (active) | 21.2% | 34.2% | -3.8% (active) | 14.7% | -17.1% (active) | 12.5% |
| CN(C)CCCNc1c2ccc(Cl)cc2nc2c1oc1ccccc12 | -9.39% (active) | 46.9% | -3.28% (active) | -1.97% (active) | 2.37% (active) | -40.4% (active) | 2.06% (active) | 1.47% (active) | 4% (active) | 3.28% (active) | 14.6% | -17.5% (active) | -68.1% (active) | 23% | -25.1% (active) | -68.7% (active) | 32% | 15.5% | -20.6% (active) |
| CSc1ccc2c(c1)N(C(=O)/C(C#N)=C/c1c[nH]c3ccccc13)c1ccccc1S2 | 86.1% | 59.9% | 45.5% | 44.1% | 5.48% (active) | 47.3% | 50% | 40.8% | 51.3% | 16.4% | 55.7% | 53.2% | 38.8% | 55.8% | 15% | 7.54% (active) | 57% | 29.5% | 27.3% |
